PubChem BioAssay (NCATS)
Inconclusive results are not listed. Entries that show only a call come without a potency. The source made the active and inactive calls. Calls come from the whole dose curve; as a rule, active = well fitted curve in the direction sought with a large enough effect; inconclusive = small, poorly fitted or top-dose-only effect, or another doubt; inactive = no such curve, though single readings can be large; an effect the other way counts as inactive or inconclusive.

Tests used:
[1] = target: Aldehyde dehydrogenase, mitochondrial (Homo sapiens) (UniProt P05091); assay: qHTS for Inhibitors of the Aldehyde Dehydrogenase Family (ALDH2) Primary screen (AID 2061308); note: nearly all actives have a fitted effect of over 55% in size
[2] = target: Retinaldehyde dehydrogenase 3 (Homo sapiens) (UniProt P47895); assay: qHTS for Inhibitors of the Aldehyde Dehydrogenase Family (ALDH1A3) Primary screen (AID 2061315)

Row | Structure (SMILES) | Potency [1] | Potency [2]
1 | COc1ccc2nc(-c3ccc(F)cc3Cl)sc2c1 | inactive | inactive
2 | Cc1ccc(NC(=O)Nc2nnc(-c3ccncc3)s2)cc1C | inactive | inactive
3 | CC(=O)Nc1sc2c(c1-c1nc3ccccc3s1)CCS(=O)(=O)C2 | inactive | inactive
4 | Cc1cc(C)nc(NC(=S)N2CCN(c3nc4ccccc4s3)CC2)c1 | inactive | inactive
5 | Cc1ccc(S(=O)(=O)Nc2cccc3cccnc23)cc1 | inactive | inactive
6 | COc1cc(C(=O)Nc2nc(-c3ccccc3)cs2)ccc1NS(=O)(=O)c1ccc(C)cc1 | inactive | inactive
7 | Cc1cc2c(s1)c1cnn(Cc3ccc(F)cc3F)c(=O)c1n2C | inactive | inactive
8 | Cc1ccc(S(=O)(=O)Nc2ccccc2C(=O)Nc2ccc(-c3ccccc3)cn2)cc1 | inactive | inactive
9 | Cc1ccc(-c2ccc(=O)n(CC(=O)NCCc3ccc(O)cc3)n2)cc1 | inactive | inactive
10 | CCOC(=O)C1CCN(C(=O)C2(NC(=O)Nc3ccccc3Cl)CCC2)CC1 | inactive | inactive
11 | CCOc1cccc(-c2cc(-c3n[nH]c(=O)n3CC)c3ccccc3n2)c1 | inactive | inactive
12 | S=C(NCCCc1cnc[nH]1)NCCN(Cc1ccc(Cl)c(Cl)c1)c1ccc(Br)cn1 | inactive | inactive
13 | COc1cccc(N2C(=O)c3ccccc3C2=O)n1 | inactive | inactive
14 | C/C1=C\CC(C)(C)/C=C/C/C(C(=O)O)=C/CC1 | inactive | inactive
15 | O=C(Nc1ccc(-c2nc3ccccc3[nH]2)cc1)c1ccc2cc[nH]c2c1 | inactive | inactive
16 | NC(=O)C1CCN(c2ncc(Br)cn2)CC1 | inactive | inactive
17 | Cn1nnnc1Sc1ncnc2scc(-c3cccs3)c12 | inactive | inactive
18 | Cc1cc(C)nc(NC(=S)N2CCN(c3ncnc4sccc34)CC2)c1 | inactive | inactive
19 | N#CN1CCC(NS(=O)(=O)c2ccc(F)cc2)C1 (configuration not stated) | inactive | inactive
20 | O=C1C2=C(CN1c1ccccc1)NC(Nc1nc3ccccc3o1)=NC2c1ccccc1Cl (configuration not stated) | inactive | inactive
21 | N#Cc1nc(Nc2cc(Cl)cc(Cl)c2)nc(NC2CCCC2)n1 | inactive | inactive

Row | Structure (SMILES) | Potency [1] | Potency [2]
22 | Cc1cc(C)nc(NC(=S)N2CCN(c3cncnc3)CC2)c1 | inactive | inactive
23 | Cc1cccc(CNc2ccnc(-c3ccccc3C(F)(F)F)n2)c1 | inactive | inactive
24 | CC1=C(C(=O)Nc2nc3ccccc3s2)C2(CCCC2)N=C(Nc2nc3ccccc3o2)N1 | inactive | inactive
25 | Cc1cc(CNc2ncnc3ccc(-c4ccc5c(c4)OCO5)cc23)c(C)o1 | inactive | inactive
26 | Clc1cccc(CSc2nc3ncc(Br)cc3[nH]2)c1 | inactive | inactive
27 | CN1CCOc2ccc(S(=O)(=O)N3CCN(S(=O)(=O)c4c(F)cccc4F)CC3)cc21 | inactive | inactive
28 | O=C(NC1CCCc2c1cnn2-c1ccc(F)cc1F)c1ccccc1 (configuration not stated) | inactive | inactive
29 | CCOc1ccc(CCNC(=O)c2cc3sccc3n2Cc2ccccn2)cc1OCC | inactive | inactive
30 | CC(=O)Nc1ccc(C(=O)Nc2ccc(-c3nc4ccccc4[nH]3)cc2)cc1 | inactive | inactive
31 | Cc1noc(C)c1-c1ccc2ncnc(NCc3cc(F)cc(F)c3)c2c1 | inactive | inactive
32 | O=C1CCCC2CC(Nc3nc4ccccc4o3)CC(c3ccccc3)C12 (configuration not stated) | inactive | inactive
33 | Cc1ccc(C(=O)Nc2ccc(N3CCOCC3)cc2)cc1 | inactive | inactive
34 | COc1ccc([S+](=O)([O-])N2CCCN([S+](=O)([O-])c3ccc(OC)c(NC(C)=O)c3)CC2)cc1NC(C)=O | inactive | inactive
35 | CC(=O)Nc1ccc(S(=O)(=O)N2CCCN(S(=O)(=O)c3ccc4c(c3)OCCO4)CC2)cc1 | inactive | inactive
36 | O=S(=O)(Nc1cccc2ccccc12)c1ccc(NCc2ccc(Br)cc2O)cc1 | inactive | inactive
37 | CC(=O)c1ccc(N2CCN(S(=O)(=O)c3ccc4c(c3)OCC(=O)N4)CC2)cc1 | inactive | inactive
38 | Cc1ccc(-c2cc(C(=O)Nc3ccc(-c4nn[nH]n4)cc3)c3ccccc3n2)cc1C | inactive | inactive
39 | O=C(Nc1nc(-c2ccccc2)cs1)c1ccccc1S(=O)(=O)Nc1nccs1 | inactive | inactive
40 | COc1cc(OC)cc(C2=Nn3c(nnc3-c3ccccc3O)SC2)c1 | inactive | inactive
41 | Cc1cc2c(s1)c1cnn(Cc3ccc(S(C)(=O)=O)cc3)c(=O)c1n2C | inactive | inactive
